In all, about 33,000 sequences were measured (“e-score”: median about -0.037, highest 2% from about 0.34 on). The list comes from a sample in which the highest values are over-represented; it also holds similar and randomly drawn sequences.

In the assay the target is T1, GST-Rok (full length) (Bacillus subtilis subsp. subtilis str. …, UniProt O34857 1-191).
T1 sequence: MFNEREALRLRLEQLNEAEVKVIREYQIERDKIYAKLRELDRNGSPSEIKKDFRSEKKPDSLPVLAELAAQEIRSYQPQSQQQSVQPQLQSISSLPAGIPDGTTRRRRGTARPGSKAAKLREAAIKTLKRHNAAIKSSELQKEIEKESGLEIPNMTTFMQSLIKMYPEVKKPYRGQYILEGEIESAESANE
The assay is described as follows: protein binding microarray; Rok is a gene silencer of Bacillus subtilis; high values mean tight binding. Conditions: protein: recombinant; tags: GST (pTH5325, pDEST15-Magic modified); dsDNA, one strand shown. Summed up: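 Each has a 25-mer constant primer and a 35-mer variable part from a de Bruijn sequence of order 10, covering every non-palindromic 8-mer at least 32 times (palindromic 16). Preference for each 8-mer is given as a rank-based, unitless enrichment score (E-score). Its range runs from 0.5 (most favored) to −0.5 (most disfavored).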
ACGGTAGT: the binding signal worked out at 0.373 E-score.

For the sequence AGTCAATA, the binding signal is 0.322 E-score.

For CACTACAG, the binding signal was -0.0355 E-score.

Turning to AGACTATC, the binding signal was determined as 0.0106 E-score.

ACGGTTAG: the binding signal worked out at -0.0112 E-score.

For CAATTGTC, the binding signal was found to be -0.0649 E-score.

For the sequence GATAGACA, the binding signal is -0.0476 E-score.

In the case of AGGCTCGA, the binding signal was -0.0603 E-score.

Take ACCGATAC: the binding signal was 0.117 E-score.

Consider AACCGGTA, for which the binding signal turned out to be 0.274 E-score.

ATACTATC: the binding signal was 0.378 E-score.

For the sequence AACCGCCC, the binding signal was -0.131 E-score.

Consider CTAAATAA, for which the binding signal was 0.251 E-score.

ATAAACTC: the binding signal was 0.15 E-score.

On to CTAACTAA, for which the binding signal amounted to 0.29 E-score.

For CAAACGAA, the binding signal came to 0.108 E-score.

Consider GACGTAGC, for which the binding signal was 0.0184 E-score.

With AGTAGCTG, the binding signal is 0.204 E-score.

In the case of ATAATCTC, the binding signal was determined as 0.161 E-score.

In the case of AGACTACA, the binding signal amounted to 0.0935 E-score.

Consider ACGCAAAC, for which the binding signal is 0.106 E-score.

As to ACTCGGTA, the binding signal is 0.363 E-score.

Turning to AATGTACT, the binding signal is 0.303 E-score.

Take GCTATTAC: the binding signal was found to be 0.269 E-score.

Consider TTTATAAA, for which the binding signal was 0.367 E-score.

Consider GGTACATA, for which the binding signal stood at 0.196 E-score.

As for ACATATAA, the binding signal is 0.329 E-score.

On to CGAAGCAA, for which the binding signal was -0.114 E-score.

As to ATTATACA, the binding signal amounted to 0.363 E-score.

Consider TGCAGTAA, for which the binding signal was 0.194 E-score.

On to AGCCGGAT, for which the binding signal is -0.184 E-score.

On to AGCTACAT, for which the binding signal turned out to be 0.364 E-score.

Take GCACTACC: the binding signal was found to be -0.000872 E-score.

As for CAGCTACA, the binding signal came out at 0.0906 E-score.

With AAAATACG, the binding signal worked out at 0.303 E-score.

On to GTAATGAA, for which the binding signal came out at -0.0724 E-score.

CATTTCGA: the binding signal is -0.0105 E-score.

AAATAGTA: the binding signal came to 0.42 E-score.

Take ATGGTATC: the binding signal is 0.165 E-score.

AGTAGAAG: the binding signal was 0.228 E-score.

Turning to ATACCGAC, the binding signal was 0.0836 E-score.

AGATAGCG: the binding signal was determined as 0.22 E-score.

On to GATAATAA, for which the binding signal was 0.369 E-score.

For AAGGTAGA, the binding signal amounted to 0.288 E-score.

On to CTAGATAA, for which the binding signal is 0.302 E-score.

With AATAACTA, the binding signal turned out to be 0.341 E-score.

AACCGTAG: the binding signal turned out to be 0.0498 E-score.

Consider AGCTACAC, for which the binding signal came out at 0.191 E-score.

For the sequence GCTCCATA, the binding signal stood at 0.0969 E-score.

For ATCTTTAA, the binding signal is 0.0286 E-score.

For the sequence ACTATAAT, the binding signal stood at 0.411 E-score.

Take CGTAATAA: the binding signal is 0.27 E-score.

For CAGGACGG, the binding signal was found to be -0.164 E-score.

With ACTAAATC, the binding signal was determined as 0.343 E-score.

For the sequence ATAATTTG, the binding signal was 0.284 E-score.

As to AACTTTGA, the binding signal is -0.0517 E-score.

Turning to AAGATTAG, the binding signal turned out to be 0.197 E-score.

On to AGTAGTGA, for which the binding signal is 0.0919 E-score.

With GGATACTA, the binding signal is 0.211 E-score.

Consider TTAGTAAA, for which the binding signal is 0.237 E-score.

Take TGTATACA: the binding signal came to 0.351 E-score.

CCAGTAGA: the binding signal was found to be 0.166 E-score.

As to CTATACTC, the binding signal is 0.137 E-score.

Turning to AGCCCTTA, the binding signal amounted to -0.135 E-score.

Turning to ATTGATTC, the binding signal stood at 0.127 E-score.

As to AATTATAT, the binding signal was 0.407 E-score.

Regarding CATACCTA, the binding signal worked out at 0.334 E-score.

For CTCGAAAG, the binding signal came out at -0.0828 E-score.

In the case of CAAAACTC, the binding signal was 0.0709 E-score.

As for CAAATATG, the binding signal was 0.194 E-score.

Turning to CAAGTAGA, the binding signal stood at 0.286 E-score.

In the case of AGTAGATC, the binding signal came to 0.324 E-score.

Take AGATAGTG: the binding signal amounted to 0.199 E-score.

On to CATATCTA, for which the binding signal is 0.293 E-score.

As for CTATCCTA, the binding signal turned out to be 0.0781 E-score.

CGACGAGA: the binding signal is -0.0756 E-score.

CTCTAGCA: the binding signal is -0.115 E-score.

In the case of AACGGTCT, the binding signal was -0.0396 E-score.

Turning to AATACTAG, the binding signal came out at 0.341 E-score.

On to ATTCTAGC, for which the binding signal stood at 0.257 E-score.

As for CGTAGTAG, the binding signal is 0.204 E-score.

In the case of ACATATGA, the binding signal was 0.069 E-score.

As for TATATTAA, the binding signal amounted to 0.364 E-score.

For the sequence AAAATATT, the binding signal is 0.358 E-score.

Regarding AGTAGATA, the binding signal stood at 0.442 E-score.

For ATGGTACG, the binding signal was 0.183 E-score.

ATCTCTAG: the binding signal came out at -0.00242 E-score.

For CGTAAATC, the binding signal is 0.0869 E-score.

Turning to GGTAGTAA, the binding signal turned out to be 0.335 E-score.

For GTATATCA, the binding signal was 0.208 E-score.

Take CCTTTCTA: the binding signal amounted to 0.158 E-score.

Turning to GGCTGTAC, the binding signal was -0.102 E-score.

For GCTAACTA, the binding signal was determined as 0.341 E-score.

CCCGTTTC: the binding signal stood at -0.0198 E-score.

As to ATATACCA, the binding signal is 0.411 E-score.

Consider ATAGCGAG, for which the binding signal was -0.0541 E-score.

Turning to TAGCTACA, the binding signal stood at 0.37 E-score.

For the sequence CGTAGTCC, the binding signal came to -0.0635 E-score.

Regarding AACTCAGG, the binding signal came to 0.0467 E-score.

Consider ACAAATAC, for which the binding signal is 0.249 E-score.

Consider GCTACTAA, for which the binding signal was 0.199 E-score.

Regarding ACACGTGC, the binding signal was -0.0468 E-score.

ATGTATAG: the binding signal stood at 0.244 E-score.

TCACAGAA: the binding signal was found to be 0.0426 E-score.

As to CAATATTA, the binding signal is 0.254 E-score.

Consider ACCAGCCG, for which the binding signal came to 0.0494 E-score.

With GGTATAAA, the binding signal came out at 0.383 E-score.

For the sequence GTACCTGA, the binding signal came to 0.102 E-score.

Take TAAATCGA: the binding signal turned out to be 0.0795 E-score.

GATCAGAA: the binding signal came out at 0.11 E-score.

On to ACTATACT, for which the binding signal was 0.26 E-score.

For the sequence GCGCAGAA, the binding signal is -0.0702 E-score.

Turning to ATGCTAGC, the binding signal stood at 0.313 E-score.

The record behind these values is paper PMC6212790, “How bacterial xenogeneic silencer rok distinguishes foreign from self DNA in its resident genome”.
